This passage reports growth results from PubChem BioAssay (NCI).

The panel holds about 83,000 compounds, 20% with a hit somewhere; the sample as a whole holds those more often.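 Method: cells in 96-well plates; compound added at one concentration; 48 h incubation; percent growth measured; values under 10 scored active.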 A number with no mark means an inactive call. Activity calls are given as the source filed them.

Common to all, as to experiment: NCI-60 one-dose screen, 48 h (100 = growth as untreated, 0 = no growth, -100 = all killed)
The test system of one assay is HCT-15 colon. To be noted: 10 µM unless noted.
In another assay the test system is SNB-75 CNS. To be noted: 10 µM.
Another assay deals with SNB-19 CNS. The conditions noted are these: 10 µM unless noted.
The next assay deals with U251 CNS. The conditions noted are these: 10 µM unless noted.
The next assay relates to PC-3 prostate. To be noted: 10 µM unless noted.
Another assay deals with SK-MEL-5 melanoma. To be noted: 10 µM unless noted.
The next assay has as its system UACC-62 melanoma. The conditions noted are these: 10 µM unless noted.
For a further assay, the system named is LOX IMVI melanoma. The conditions noted are these: 10 µM unless noted.
The subject of the next assay is SK-MEL-28 melanoma. The conditions noted are these: 10 µM unless noted.
A further assay relates to SK-MEL-2 melanoma. The conditions noted are these: 10 µM unless noted.
The next assay deals with EKVX NSCLC. To be noted: 10 µM unless noted.
For another assay, the system named is SN12C renal. The conditions noted are these: 10 µM unless noted.
For the next assay, the system named is UO-31 renal. The conditions noted are these: 10 µM unless noted.
The subject of the next assay is TK-10 renal. The conditions noted are these: 10 µM unless noted.
The subject of a further assay is ACHN renal. To be noted: 10 µM unless noted.
Another assay relates to CAKI-1 renal. To be noted: 10 µM unless noted.
For the next assay, the system named is A498 renal. The conditions noted are these: 10 µM unless noted.
The test system of a further assay is CCRF-CEM leukemia. To be noted: 10 µM unless noted.
The next assay relates to MOLT-4 leukemia. To be noted: 10 µM unless noted.
The subject of the next assay is HT29 colon. To be noted: 10 µM unless noted.

For the molecule `CCCCCCCCCCCC(=O)NCCC[N+](C)(C)CC(=O)[O-]`, the growth with HCT-15 colon was 100%; in the assay on SNB-75 CNS, 93.4%; with SNB-19 CNS it was 88.3%; in the assay with U251 CNS it was 72.2%; in the assay on PC-3 prostate, 31.8%; with SK-MEL-5 melanoma, 95.6%. For the same molecule, the growth is 78% in the assay with UACC-62 melanoma; 79.8% with LOX IMVI melanoma; 99% in the assay with SK-MEL-28 melanoma; 96.3% in the assay on SK-MEL-2 melanoma; 103% in the assay on EKVX NSCLC; 103% in the assay on SN12C renal. The growth is 97.6% in the assay with UO-31 renal; 76.6% in the assay on TK-10 renal; 109% with ACHN renal; 95.8% in the assay on CAKI-1 renal; 91% in the assay on A498 renal; 89.5% in the assay with CCRF-CEM leukemia. The growth with MOLT-4 leukemia was 78.6%.

In the case of `CCN(CC)c1ccc(CNc2ccnc3ccccc23)cc1`, the growth in the assay with HCT-15 colon is 58.6%; in the assay with HT29 colon it was 24.8%; in the assay on U251 CNS, 52.4%; with PC-3 prostate, 42.4%; in the assay with SK-MEL-5 melanoma it was 8.05% (active); with UACC-62 melanoma, 76.4%. The growth in the assay with LOX IMVI melanoma is 54.7%; in the assay with SK-MEL-28 melanoma, 80.4%; with SK-MEL-2 melanoma, 79.3%; in the assay with EKVX NSCLC it was 45.3%; in the assay with SN12C renal, 64%; in the assay with UO-31 renal, 31.6%. Moreover, the growth in the assay on TK-10 renal was 60%; in the assay on ACHN renal, 75.8%; in the assay on CAKI-1 renal it was 61.9%; in the assay with A498 renal, 48.2%; with CCRF-CEM leukemia it was 53.3%; with MOLT-4 leukemia, 51.7%.

As for `C=C[C@@H]1C[C@@H]2Cc3c(C)cc(C)cc3N1O2`, the growth in the assay with HCT-15 colon is 101%; with SNB-75 CNS, 95.4%; in the assay with SNB-19 CNS, 113%; with U251 CNS, 90.2%; in the assay with PC-3 prostate, 93%; in the assay on SK-MEL-5 melanoma, 103%. Moreover, the growth in the assay with UACC-62 melanoma was 96%; in the assay with LOX IMVI melanoma, 88.4%; in the assay with SK-MEL-28 melanoma, 101%; in the assay with SK-MEL-2 melanoma, 110%; in the assay on EKVX NSCLC, 81.6%; in the assay with SN12C renal it was 101%. Further, the growth in the assay on UO-31 renal is 101%; in the assay on TK-10 renal it was 92.7%; with ACHN renal it was 101%; in the assay with CAKI-1 renal, 92.3%; in the assay with A498 renal it was 95.1%; in the assay on CCRF-CEM leukemia it was -61.1% (active). Further, in the assay on MOLT-4 leukemia, the growth was -50.7% (active).

In the case of `COc1ccc(S(=O)(=O)Nc2cc(/C=C\c3cc(OC)c(OC)c(OC)c3)cc(OC)c2OC)cc1`, the growth with HCT-15 colon was 15%; with HT29 colon it was 2.32% (active); in the assay on U251 CNS, 5.4% (active); with PC-3 prostate, 6.4% (active); with SK-MEL-5 melanoma, -6.88% (active); with UACC-62 melanoma, 46%. In addition, the growth in the assay with LOX IMVI melanoma is 21.5%; in the assay with SK-MEL-28 melanoma, 67.8%; with SK-MEL-2 melanoma, 18.3%; with SN12C renal, 23.3%; in the assay on UO-31 renal, 21%; in the assay with TK-10 renal, 64.9%. The growth in the assay on ACHN renal was 26.4%; in the assay with CAKI-1 renal, 22.9%; in the assay with A498 renal it was -11.5% (active); with CCRF-CEM leukemia, 13.7%.

For `COc1cc(/C=C/C(=O)c2ccc(Nc3ncnc4cc(OC)c(OC)cc34)cc2)cc(OC)c1`, the growth was 97.8% in the assay on HCT-15 colon; 96.1% with SNB-75 CNS; 94.9% in the assay on SNB-19 CNS; 72.3% in the assay on U251 CNS; 78% in the assay on PC-3 prostate; 109% in the assay with SK-MEL-5 melanoma. For the same molecule, the growth is 99.9% with UACC-62 melanoma; 88.3% in the assay with LOX IMVI melanoma; 114% in the assay on SK-MEL-28 melanoma; 105% in the assay with SK-MEL-2 melanoma; 101% in the assay with EKVX NSCLC; 91.1% in the assay with SN12C renal. In addition, the growth with UO-31 renal is 94.4%; in the assay on TK-10 renal it was 104%; with ACHN renal it was 102%; in the assay with CAKI-1 renal it was 97.6%; in the assay on A498 renal it was 95.8%; with MOLT-4 leukemia, 53.8%.

`O=C(Nc1cccc(-n2cc(-c3ccncc3)c(-c3ccc(Cl)c(O)c3)n2)c1)Nc1ccc(Cl)c(Cl)c1`: the growth in the assay on HCT-15 colon was 19.8%; in the assay with HT29 colon it was 45.9%; in the assay on U251 CNS, 12.4%; in the assay with PC-3 prostate, 5.43% (active); in the assay with SK-MEL-5 melanoma, -40.2% (active); in the assay with UACC-62 melanoma, 14.9%. The growth with LOX IMVI melanoma is 21.9%; in the assay on SK-MEL-28 melanoma, 24.6%; in the assay with SK-MEL-2 melanoma, -25.4% (active); in the assay with SN12C renal, 18%; with UO-31 renal it was 21%; in the assay with TK-10 renal, 7.16% (active). Further, the growth was 12.8% in the assay with ACHN renal; 22.5% with CAKI-1 renal; 31.1% in the assay with A498 renal; 13.7% in the assay with CCRF-CEM leukemia; 7.64% (active) in the assay on MOLT-4 leukemia.

With `CN(C)c1nc2c(N)ncnc2n1C1OC(CO)C(O)C1O` (stereo not drawn), the growth in the assay with HCT-15 colon was 104%; with SNB-75 CNS, 111%; with SNB-19 CNS, 107%; in the assay on U251 CNS it was 110%; with PC-3 prostate it was 94.2%; in the assay on SK-MEL-5 melanoma it was 108%. The growth was 99.1% in the assay with UACC-62 melanoma; 104% in the assay on LOX IMVI melanoma; 122% in the assay on SK-MEL-28 melanoma; 99.4% with SK-MEL-2 melanoma; 112% in the assay with EKVX NSCLC; 104% in the assay on SN12C renal. For the same molecule, the growth in the assay with UO-31 renal was 79.5%; with TK-10 renal, 107%; in the assay on ACHN renal it was 99.4%; in the assay with CAKI-1 renal it was 99.3%; in the assay on A498 renal, 114%; in the assay on MOLT-4 leukemia, 111%.

`CCOC(=O)C1CCNC(=O)C1=O` (stereo not drawn): the growth with HCT-15 colon was 111%; in the assay on SNB-75 CNS it was 101%; with SNB-19 CNS, 101%; in the assay with U251 CNS it was 111%; in the assay with PC-3 prostate, 105%; in the assay on SK-MEL-5 melanoma, 101%. Further, the growth in the assay on UACC-62 melanoma was 101%; with LOX IMVI melanoma it was 97.8%; in the assay on SK-MEL-28 melanoma it was 112%; in the assay on SK-MEL-2 melanoma, 107%; in the assay with EKVX NSCLC it was 122%; in the assay with SN12C renal, 97.3%. For the same molecule, the growth in the assay with UO-31 renal was 94.2%; with TK-10 renal, 103%; in the assay on ACHN renal it was 105%; in the assay on A498 renal, 110%; with CCRF-CEM leukemia, 93.7%; in the assay with MOLT-4 leukemia it was 96.6%.
